# “And” between values parts separate entries of the source, which are not always exact repeats. Identical values can stand only once. The source made the active and inactive calls.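 How the source made its calls: active means inhibition reaching about 16% in any single replicate (limit read from the data); inactive means the rest.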
# Target: Hexokinase HKDC1 (Homo sapiens) (UniProt Q2TB90)
# Test: HKDC1 hexokinase inhibitors, confirmation, biochemical, single concentration (AID 504710)
# Details: recombinant HKDC1, G6PDH/diaphorase/resazurin fluorescence; at 20 µM; hits give high values
# Sequence of Hexokinase HKDC1 (Homo sapiens) (Q2TB90 whole entry, looked up): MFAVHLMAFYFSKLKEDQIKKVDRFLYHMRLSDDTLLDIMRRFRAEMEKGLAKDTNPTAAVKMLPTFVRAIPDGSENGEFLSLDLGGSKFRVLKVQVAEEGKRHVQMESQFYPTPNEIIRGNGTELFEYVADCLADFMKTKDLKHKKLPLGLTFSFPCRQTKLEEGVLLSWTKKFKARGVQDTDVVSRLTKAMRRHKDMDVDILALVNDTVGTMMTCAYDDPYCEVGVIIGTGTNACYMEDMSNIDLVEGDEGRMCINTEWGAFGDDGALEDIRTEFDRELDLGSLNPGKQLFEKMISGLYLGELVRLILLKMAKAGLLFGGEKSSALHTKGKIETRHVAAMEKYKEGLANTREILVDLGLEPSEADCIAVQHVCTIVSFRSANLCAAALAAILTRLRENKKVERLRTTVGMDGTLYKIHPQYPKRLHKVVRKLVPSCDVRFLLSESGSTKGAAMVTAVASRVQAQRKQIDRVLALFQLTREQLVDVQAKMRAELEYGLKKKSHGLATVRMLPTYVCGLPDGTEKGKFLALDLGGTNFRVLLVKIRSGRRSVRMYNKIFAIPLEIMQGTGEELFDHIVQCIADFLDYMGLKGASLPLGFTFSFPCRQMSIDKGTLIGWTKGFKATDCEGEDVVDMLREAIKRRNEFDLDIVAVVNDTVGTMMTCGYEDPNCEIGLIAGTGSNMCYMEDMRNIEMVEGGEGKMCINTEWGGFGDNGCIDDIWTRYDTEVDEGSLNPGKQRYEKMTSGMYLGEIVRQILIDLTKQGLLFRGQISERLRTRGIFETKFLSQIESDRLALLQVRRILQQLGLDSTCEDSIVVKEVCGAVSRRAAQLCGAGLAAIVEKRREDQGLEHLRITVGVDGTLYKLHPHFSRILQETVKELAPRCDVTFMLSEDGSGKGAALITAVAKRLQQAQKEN
row,SMILES,inhibition
1,Cc1cccc2c(N=NC(=O)c3ccc(NS(=O)(=O)c4cccs4)cc3)c(O)[nH]c12,63.2% (active)
2,S=C(NCc1ccccn1)NN=Cc1ccccn1,-45.4% (inactive)
3,O=C1C=C(NCc2ccccc2)c2ccccc2C1=O,56% (active)
4,CSc1nc(N)nc2c1ncn2CC(=O)N[C@H](C)c1cccc2ccccc12,-73.5% (inactive)
5,CCOC(=O)c1ccc(NC(=O)CSc2ccc(-c3ccccn3)nn2)cc1,31.3% (active)
6,O=S(=O)(Nc1cc(Sc2ncn[nH]2)c(O)c2ccccc12)c1ccccc1,48.4% (active)
7,Cc1ccc(S(=O)(=O)/N=C2\C=C(Nc3cccc(C(=O)O)c3)C(=O)c3ccccc32)cc1,79.9% (active)
8,CCOC(=O)C1=C(Cc2ccc(F)cc2)C(=O)c2ccccc2C1=O,59.2% (active)
9,CCc1nc2c(c(=O)c3ccccc3n2C)c(=O)n1-c1ccc(F)cc1,72.7% (active)
10,Cc1cc(C)n2nc(SCc3nnc(SCc4ccccc4Cl)s3)nc2n1,43% (active)
11,O=C1C(Nc2ccc(O)cc2)=C/C(=N/S(=O)(=O)c2cccs2)c2ccccc21,56.9% (active)
12,CC1(C)C(=O)Nc2ccccc2N1C(=O)COC(=O)c1cc(Cl)cc(Cl)c1,-50.1% (inactive)
13,O=c1c2ccccc2nc(/C=C/c2cccnc2)n1Cc1ccccc1,60.7% (active)
14,CCN(CC)CCNc1cc(C)nc2c1C(=O)C(=O)C=C2N1CCCCC1,57.9% (active)
15,O=C(CSc1nnc(CCCN2C(=O)c3cccc4cccc(c34)C2=O)n1-c1ccccc1)N1CCCCC1,48.3% (active)
16,O=C(CSc1n[nH]c(-c2cccnc2)n1)Nc1ccc([N+](=O)[O-])cc1Br,56.4% (active)
17,NS(=O)(=O)c1ccc(N=Nc2c(=O)[nH]n3c(=O)c4c([nH]c23)CCCC4)cc1,72.5% (active)
18,COc1ccc(-c2nc3c(c(=O)n(C)c(=O)n3C)n2CC2CC(c3ccccc3)=NO2)cc1OC (configuration not stated),-32.8% (inactive)
19,COP(=O)(OC)c1ccc(NCc2cc(O)ccc2O)cc1,53.1% (active)

row,SMILES,inhibition
1,CCCC(=O)NC1=C(Cl)C(=O)c2ccccc2C1=O,81.4% (active)
2,COC(=O)c1ccc(NCc2cc(O)ccc2O)cc1,65.1% (active)
3,COc1cc(N=c2ssnc2Cl)c(OC)cc1Cl,-58.8% (inactive) and -56.9% (inactive)
4,O=C1C=C(Nc2ccccc2C(=O)O)c2ccccc2C1=O,44.3% (active)
5,Cn1c(-c2ccccc2)c(C(=O)CC#N)c2ccccc21,-42% (inactive)
6,O=C1C(Cl)=C(NC(=O)c2ccccc2)C(=O)C(Cl)=C1NC(=O)c1ccccc1,41.4% (active)
7,Cc1ccc(SC2=C(Sc3ccc(C)cc3)C(=O)c3ccccc3C2=O)cc1,69% (active)
8,CCCc1nc2c(c(=O)c3ccccc3n2C)c(=O)n1-c1ccc(F)cc1,58.5% (active)
9,CC(C)c1ccc(S(=O)(=O)/N=C2/C=C(Sc3ncn[nH]3)C(=O)c3ccccc32)cc1,60.8% (active)
10,CC1=NOC(=O)/C1=C\c1ccc(-c2ccc(Cl)cc2Cl)o1,47.4% (active)
11,CC(C)(C=O)C1=CC(=O)c2ccccc2C1=O,41.2% (active)
12,CC(=O)N(C1=C(Cl)C(=O)c2ccccc2C1=O)c1ccc(C(=O)O)cc1,64.4% (active)
13,O=S(=O)(NC1c2cccc3cccc(c23)C1N1CCN(CCO)CC1)c1ccccc1 (configuration not stated),-118% (inactive)
14,COc1cc(/C=C(\C#N)c2nc3ccc(C)cc3[nH]2)cc([N+](=O)[O-])c1O,42.2% (active)
15,CCCCNC(=O)c1sc(=S)n2c1[nH]c(=O)c1ccc(C(=O)NCCc3ccc(OC)c(OC)c3)cc12,49.8% (active)
16,CC(NC1=CC(=O)c2cccnc2C1=O)C(O)c1ccccc1 (configuration not stated),43.3% (active)
17,CCCCNC(=O)c1sc(=S)n2c1[nH]c(=O)c1ccccc12,56.5% (active)
18,S=C1Cc2ccccc2N1,-192% (inactive)

# Source: PubChem BioAssay AID504710 (Sanford-Burnham Center for Chemical Genomics, 2011)
